PubChem BioAssay (EPA / NIEHS)
Calls of active or inactive are those of the source. How the source made its calls: active means hit-call score of the fitted dose curve at least 0.9, where 1 is the maximum; inactive means score below 0.9.

Key:
[1] = read-out: Monokine induced gamma interferon (MIG), CXCL9 (gene 4283); experiment: BSK_hDFCGF_MIG: BioMAP Diversity Plus: hDFCGF Assay for Monokine induced gamma interferon (MIG) Biomarker Activity (AID 2283063); settings: primary human foreskin fibroblasts; actives raise or lower the signal
In short: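 MIG signal, determined by ELISA, reflects 24 h chemical exposure of human skin primary fibroblasts. DMSO serves as negative control and baseline.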

[2] = read-out: Matrix Metallopeptidase 1 (MMP1), MMP1 (gene 4312); experiment: BSK_hDFCGF_MMP1: BioMAP Diversity Plus: hDFCGF Assay for Matrix Metallopeptidase 1 (MMP1) Biomarker Activity (AID 2283064); settings: primary human foreskin fibroblasts; actives raise or lower the signal
In short: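 Primary human foreskin fibroblasts in the hDFCGF system were dosed with test chemical, and MMP1 was measured by ELISA 24 h later. Values come from bidirectional curve fitting against the DMSO baseline.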

[3] = read-out: Vascular cell adhesion molecule 1 (VCAM1), VCAM1 (gene 7412); experiment: BSK_hDFCGF_VCAM1: BioMAP Diversity Plus: hDFCGF Assay for Vascular cell adhesion molecule 1 (VCAM1) Biomarker Activity (AID 2283065); settings: primary human foreskin fibroblasts; actives raise or lower the signal;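 on AC50: VCAM-1 protein level quantified by ELISA after 24 h chemical exposure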
In short: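 Cells are dosed, cultured for 24 h, then VCAM-1 is quantified by ELISA; signal increases and decreases are both fitted relative to DMSO.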

[4] = read-out: Plasminogen activator inhibitor-1 (PAI1), SERPINE1 (gene 5054); experiment: BSK_hDFCGF_PAI1: BioMAP Diversity Plus: hDFCGF Assay for Plasminogen activator inhibitor-1 (PAI1) Biomarker Activity (AID 2283066); settings: primary human foreskin fibroblasts; actives raise or lower the signal
In short: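 Human foreskin fibroblast primary cells, 24 h chemical exposure; PAI-1 measured by ELISA. Bidirectional fitting relative to DMSO; parallel cultures stained with SRB for total protein to flag overt cytotoxicity.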

[5] = read-out: Intercellular Adhesion Molecule 1 (ICAM1), ICAM1 (gene 3383); experiment: BSK_KF3CT_ICAM1: BioMAP Diversity Plus: KF3CT Assay for Intercellular Adhesion Molecule 1 (ICAM1) Biomarker Activity (AID 2283067); settings: primary human keratinocytes with fibroblasts; actives raise or lower the signal
In short: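 Dose the keratinocyte/fibroblast co-culture, wait 24 h, measure ICAM-1 by ELISA, then fit increases or decreases against DMSO. Cytotoxicity is checked in parallel cultures by SRB total-protein staining.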

[6] = read-out: Interferon-gamma inducible Protein 10 (IP10), CXCL10 (gene 3627); experiment: BSK_KF3CT_IP10: BioMAP Diversity Plus: KF3CT Assay for Interferon-gamma inducible Protein 10 (IP10) Biomarker Activity (AID 2283068); settings: primary human keratinocytes with fibroblasts; actives raise or lower the signal
In short: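 KF3CT co-culture (keratinocytes + foreskin fibroblasts), 24 h compound, IP-10 by ELISA; bidirectional fit vs DMSO baseline.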

[7] = BSK_KF3CT_SRB: Viability Assessment in the BioMAP Diversity Plus: KF3CT Assay (AID 2283069); settings: primary human keratinocytes with fibroblasts
In short: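 Human primary keratinocyte plus foreskin fibroblast co-culture exposed to chemicals for 24 h. Total protein measured by 0.1% sulforhodamine B staining after 10% TCA fixation, read at 560 nm; bidirectional fitting versus DMSO baseline.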

[8] = read-out: Interleukin-1 alpha (IL1a), IL1A (gene 3552); experiment: BSK_KF3CT_IL1a: BioMAP Diversity Plus: KF3CT Assay for Interleukin-1 alpha (IL1a) Biomarker Activity (AID 2283070); settings: primary human keratinocytes with fibroblasts; actives raise or lower the signal
In short: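 Human keratinocyte plus foreskin fibroblast primary co-culture, sampled 24 h after chemical dosing. IL-1a measured by ELISA; responses fitted bidirectionally against DMSO baseline (negative control), so gain or loss of signal both count.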

[9] = read-out: TIMP metallopeptidase inhibitor 2 (TIMP2), TIMP2 (gene 7077); experiment: BSK_KF3CT_TIMP2: BioMAP Diversity Plus: KF3CT Assay for TIMP metallopeptidase inhibitor 2 (TIMP2) Biomarker Activity (AID 2283071); settings: primary human keratinocytes with fibroblasts; actives raise or lower the signal
In short: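 Co-culture of human primary keratinocytes and foreskin fibroblasts, measured 24 h after chemical dosing. TIMP-2 quantified by ELISA and fitted in both directions relative to DMSO. Cytotoxicity checked in parallel cultures by SRB total-protein staining.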

[10] = read-out: Transforming growth factor beta 1 (TGFb1), TGFB1 (gene 7040); experiment: BSK_KF3CT_TGFb1: BioMAP Diversity Plus: KF3CT Assay for Transforming growth factor beta 1 (TGFb1) Biomarker Activity (AID 2283072); settings: primary human keratinocytes with fibroblasts; actives raise or lower the signal
In short: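 Human keratinocyte/foreskin fibroblast co-culture; TGF-b1 measured by ELISA 24 h after dosing, fitted bidirectionally versus DMSO. Cytotoxicity checked in parallel cultures by total protein (SRB staining, 560 nm).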

[11] = read-out: C-C motif chemokine 2 (Homo sapiens) (UniProt P13500); experiment: BSK_KF3CT_MCP1: BioMAP Diversity Plus: KF3CT Assay for Monocyte Chemoattractant Protein 1 (MCP1/CCL2) Biomarker Activity (AID 2283073); settings: primary human keratinocytes with fibroblasts; actives raise or lower the signal
In short: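 Keratinocytes and foreskin fibroblasts were co-cultured, dosed with chemical, and sampled 24 h later. MCP-1 was quantified by ELISA, and the endpoint was analyzed with bidirectional fitting using DMSO as negative control.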

[12] = read-out: Matrix Metallopeptidase 9 (MMP9), MMP9 (gene 4318); experiment: BSK_KF3CT_MMP9: BioMAP Diversity Plus: KF3CT Assay for Matrix Metallopeptidase 9 (MMP9) Biomarker Activity (AID 2283074); settings: primary human keratinocytes with fibroblasts; actives raise or lower the signal;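 on AC50: MMP9 protein level quantified by ELISA in the co-culture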
In short: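 Keratinocyte plus foreskin fibroblast human primary skin co-culture was dosed with chemical and MMP-9 was quantified by ELISA 24 h later. Bidirectional curve fitting used DMSO as negative control and activity baseline.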

[13] = read-out: urokinase plasminogen activator (uPA), PLAU (gene 5328); experiment: BSK_KF3CT_uPA: BioMAP Diversity Plus: KF3CT Assay for urokinase plasminogen activator (uPA) Biomarker Activity (AID 2283075); settings: primary human keratinocytes with fibroblasts; actives raise or lower the signal
In short: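 Human keratinocyte plus foreskin fibroblast primary co-culture exposed to chemical for 24 h. uPA levels were quantified by ELISA, and activity was fitted bidirectionally against a DMSO negative-control baseline.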

CD40, CD40 (gene 958) = experiment: BSK_LPS_CD40: BioMAP Diversity Plus: LPS Assay for CD40 Biomarker Activity (AID 2283076); settings: primary human HUVEC with PBMC; actives raise or lower the signal
In short: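 CD40 signal, measured by ELISA, is fitted in both directions relative to DMSO vehicle. The system is an LPS-driven human vascular primary co-culture of endothelial cells and PBMC, sampled 24 h after compound addition.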

[14] = read-out: E-selectin (Homo sapiens) (UniProt P16581); experiment: BSK_LPS_Eselectin: BioMAP Diversity Plus: LPS Assay for Eselectin Biomarker Activity (AID 2283077); settings: primary human HUVEC with PBMC; actives raise or lower the signal
In short: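 Signal of E-selectin, detected by ELISA, served as the endpoint; cells were umbilical vein endothelium with PBMC, read 24 h after treatment. DMSO defined baseline, and both increases and decreases were fitted.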

[15] = read-out: Interleukin-8 (IL8), CXCL8 (gene 3576); experiment: BSK_LPS_IL8: BioMAP Diversity Plus: LPS Assay for Interleukin-8 (IL8) Biomarker Activity (AID 2283078); settings: primary human HUVEC with PBMC; actives raise or lower the signal
In short: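 Endothelial cells and PBMC from human donors are co-cultured, treated with chemicals and LPS, then assayed for IL-8 by ELISA after 24 h. Parallel SRB staining (0.1% SRB after 10% TCA fixation, 560 nm) flags cytotoxicity.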

[16] = BSK_LPS_SRB: Viability Assessment in the BioMAP Diversity Plus: LPS Assay (AID 2283079); settings: primary human HUVEC with PBMC;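 further: total protein by sulforhodamine B absorbance as a cytotoxicity measure; measured one day after compound addition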
In short: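 Overt cytotoxicity was gauged by sulforhodamine B total-protein staining in a primary human vascular endothelial and mononuclear cell co-culture 24 h post-dosing. Activity was fitted in both directions relative to DMSO.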

[17] = read-out: Interleukin-1 alpha (IL1a), IL1A (gene 3552); experiment: BSK_LPS_IL1a: BioMAP Diversity Plus: LPS Assay for Interleukin-1 alpha (IL1a) Biomarker Activity (AID 2283080); settings: primary human HUVEC with PBMC; actives raise or lower the signal
In short: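 Measured: IL-1 alpha via ELISA at 24 h in LPS-activated human umbilical vein endothelium–PBMC co-culture. Baseline: DMSO, bidirectional fitting.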

[18] = read-out: Monocyte Chemoattractant Protein-1 (MCP1), CCL2 (gene 6347); experiment: BSK_LPS_MCP1: BioMAP Diversity Plus: LPS Assay for Monocyte Chemoattractant Protein-1 (MCP1) Biomarker Activity (AID 2283081); settings: primary human HUVEC with PBMC; actives raise or lower the signal;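 on AC50: secreted MCP-1 protein quantified by ELISA in culture supernatant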
In short: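 LPS-stimulated HUVEC/PBMC co-culture; chemical, 24 h; MCP-1 by ELISA; bidirectional fit vs DMSO; cytotoxicity via SRB (0.1% stain, 10% TCA fix, 560 nm) in parallel wells.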

[19] = BSK_LPS_PGE2: BioMAP Diversity Plus: LPS Assay for Prostaglandin E2 (PGE2) Biomarker Activity (AID 2283082); settings: primary human HUVEC with PBMC; actives raise or lower the signal;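 on AC50: secreted prostaglandin E2 measured by ELISA in LPS-stimulated co-culture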
In short: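 HUVEC plus human PBMC co-culture stimulated with LPS; secreted PGE2 quantified by ELISA 24 h after chemical dosing. Activity fitted bidirectionally against DMSO baseline; parallel SRB staining (0.1% SRB after 10% TCA fixation, 560 nm) flags overt cytotoxicity.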

Measured: AC50

Sequence of E-selectin (Homo sapiens) (P16581 whole entry, looked up): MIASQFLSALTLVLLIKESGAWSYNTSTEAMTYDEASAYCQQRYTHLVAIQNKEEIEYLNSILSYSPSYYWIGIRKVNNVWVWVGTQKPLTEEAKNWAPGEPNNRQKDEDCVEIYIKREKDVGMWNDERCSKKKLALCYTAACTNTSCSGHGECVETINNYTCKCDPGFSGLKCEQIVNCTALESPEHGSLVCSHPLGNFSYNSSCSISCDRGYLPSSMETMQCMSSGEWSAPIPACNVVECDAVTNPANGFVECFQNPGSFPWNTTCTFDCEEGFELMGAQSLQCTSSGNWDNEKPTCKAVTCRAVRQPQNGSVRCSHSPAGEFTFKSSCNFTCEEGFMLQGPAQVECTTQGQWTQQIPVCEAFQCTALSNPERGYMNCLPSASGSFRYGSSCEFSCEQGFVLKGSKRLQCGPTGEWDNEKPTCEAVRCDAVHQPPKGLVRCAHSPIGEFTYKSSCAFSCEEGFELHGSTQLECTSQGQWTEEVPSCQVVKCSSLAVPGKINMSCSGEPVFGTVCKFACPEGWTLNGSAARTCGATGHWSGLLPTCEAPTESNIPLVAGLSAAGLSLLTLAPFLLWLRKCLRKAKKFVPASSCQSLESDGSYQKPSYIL

CCN(CC)CCOc1ccc(C(=C(Cl)c2ccccc2)c2ccccc2)cc1
active: [1] 13 µM | [2] 13.2 µM | [3] 14.1 µM | [4] 9.48 µM | [5] 14 µM | [6] 13.5 µM | [7] 12 µM | [8] 14.5 µM | [9] 12.6 µM | [10] 12.4 µM | [11] 14.3 µM | [12] 11.7 µM | [13] 13.7 µM | CD40, CD40 (gene 958) 8.67 µM | [14] 13.3 µM | [15] 11.3 µM | [16] 10.4 µM | [17] 8.81 µM | [18] 14.3 µM | [19] 8.26 µM

CC(=O)OCC(COC(C)=O)OC(C)=O
inactive: all assays above

CC(=O)[C@@]1(O)CC[C@H]2[C@@H]3CCC4=CC(=O)CC[C@]4(C)[C@H]3CC[C@@]21C
inactive: all assays above

CC(C)c1cccc(C(C)C)c1
inactive: all assays above

CCc1nc(N)nc(N)c1-c1ccc(Cl)cc1
inactive: all assays above

Cc1occc(=O)c1O
not listed: [9]
inactive: all other assays above

CC(=O)OC1CC(C)OC(C)O1 (stereo not given)
active: [4] 0.523 µM
inactive: all other assays above

CCCCCCCCCC[N+](C)(C)[O-]
not listed: [9]
inactive: all other assays above

CN(C)CCCN1c2ccccc2Sc2ccc(Cl)cc21
inactive: [9] | [11] | [14] | [19]
active: [1] 31.1 µM | [2] 31.5 µM | [3] 24.7 µM | [4] 31.9 µM | [5] 35.4 µM | [6] 30.8 µM | [7] 31.6 µM | [8] 31 µM | [10] 33.2 µM | [12] 31.6 µM | [13] 30.3 µM | CD40, CD40 (gene 958) 25.3 µM | [15] 23.9 µM | [16] 24.9 µM | [18] 26 µM

CCCCc1nc2cccnc2n1Cc1ccc(-c2ccccc2-c2nnn[nH]2)cc1
active: [6] 29.7 µM | [12] 0.0268 µM
inactive: all other assays above

Cc1ccc(-c2cc(C(F)(F)F)nn2-c2ccc(S(N)(=O)=O)cc2)cc1
active: CD40, CD40 (gene 958) 26.6 µM | [14] 30.9 µM | [15] 35.6 µM | [16] 29.2 µM | [17] 30.5 µM | [19] 0.288 µM
not listed: [18]
inactive: all other assays above

CN(C)C(=O)NC1(c2ccccc2)CCN(CC[C@@]2(c3ccc(F)c(F)c3)CN(C(=O)c3ccccc3)CCO2)CC1
inactive: all assays above

O=C1O[C@H]([C@H](O)CO)C(O)=C1O
inactive: all assays above

C#CC(O)C(CC)CCCC (stereo not given)
not listed: [9]
inactive: all other assays above
